DT40 TDP1 no CPT = qHTS for Inhibitors of human tyrosyl-DNA phosphodiesterase 1 (TDP1): qHTS in cells in absence of CPT; DT40 Tdp1-/- hTDP1 cells, no CPT, ATP luminescence, 48 h; Potency, µM (doses to about 46.2 µM), without a hit: at the highest dose activity change, negative = growth inhibition, most hits filed as inhibitors; 420,000 tested, 15% active; AID 686978, 2013; note: % is set by controls: 0 for no effect and ±100 for the full control effect; nearly all actives have a fitted effect of over 55% in size
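A cellular qHTS used chicken DT40 cells lacking endogenous Tdp1 but carrying stably transfected human TDP1. Compounds were applied without camptothecin, and cell growth kinetics were judged by ATP-dependent luminescence after ≥48 hr.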
DT40 TDP1 CPT = growth inhibition of DT40 Tdp1-/-;hTDP1 cells with camptothecin (screen for TDP1 inhibitors); chicken DT40 Tdp1-/-;hTDP1 cells + 20 nM CPT, ATP luminescence, 48 h; Potency, µM (doses to about 46.2 µM), for the others: top-dose activity change, negative = growth inhibition, actives largely listed as inhibitors; 420,000 tested, 12% active; AID 686979; note: % is set by controls: 0 for no effect and ±100 for the full control effect; nearly all actives have a fitted effect of over 55% in size
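Cell growth measured by CellTiter-Glo luminescence after a minimum 48 h, 37 C compound exposure with 20 nM CPT in Tdp1-knockout DT40 cells stably expressing hTDP1, seeded 400/well; qHTS titration format.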
S2 tox = cell viability loss in ATXN counter-screen. AID 651635. Potency, µM (series often up to 56.7 µM), most hits filed as cytotoxic. 400,000 tested, 0.49% active. S2 cells (HEK-293 line with an ATXN2-luciferase reporter) viability, CellTiter-Fluor protease fluorescence, 24 h; note: nearly all actives have a fitted effect of over 40% in size
TGFb inhibitor = blocks TGF-b signaling | AID 588855 | 410,000 tested, 1.2% active | Potency, µM (doses to about 46.1 µM), inactives show top-dose activity, negative = inhibition, actives largely listed as inhibitors | HepG2 CAGA-GFP TGF-b/SMAD3 reporter, GFP fluorescence, 18 h; TGF-beta stimulated, 500 pg/mL final; note: % is set by controls: 0 for no effect and ±100 for the full control effect; nearly all actives have a fitted effect of over 65% in size
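Read-out: total well GFP (ex488/em500-530) summed from mean per-cell fluorescence. Cells: HEPG2 CAGA-GFP, 1% FBS DMEM, 18 h at 37 degrees C with 500 pg/mL final TGF-beta. Unstimulated wells served as the full-inhibition control; stimulated DMSO wells = 0%.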
HepG2 tox = HepG2 cytotoxicity, counter-screen for TGF-b inhibitors | HepG2 CAGA-GFP viability, ATP luminescence, 18 h | Potency, µM (top dose mostly 46.1 µM), inactives show top-dose activity change, negative = cytotoxicity, hits mostly cytotoxic | 410,000 tested, 0.76% active | AID 588856
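CellTiter-Glo luminescence gave cytotoxicity after 18 hours at 37 degrees C. The cells were HepG2 CAGA-GFP in 1% FBS DMEM, stimulated with 500 pg/mL TGF-beta after compound addition. %Activity was normalised to no-cell wells (complete cell-killing) and DMSO (no toxicity), and curves were fitted and classified.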
ATXN2 expr inh = inhibitors of ATXN2 expression; HEK-293 ATXN2-luciferase reporter, luminescence, 24 h; Potency, µM (top dose mostly 57 µM), inactives show top-dose activity change, negative = inhibition, actives largely listed as inhibitors; 360,000 tested, 0.72% active; AID 1745845; note: % is set by controls: 0 for no effect and ±100 for the full control effect; nearly all actives have a fitted effect of over 55% in size
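qHTS (up to 57 uM final) was run with 24 h compound exposure of reporter cells at 37 °C. Each well was multiplexed: SteadyGlo luminescence measured ATXN2-luciferase expression after a fluorogenic Gly-Phe-AFC viability readout (25 uM final).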
* = called active by the depositor; i = inactive; ? = inconclusive; / = no result shown; ! = not confirmed by another sample; [ ] = dose if it differs, or a comment. A selection: hits, their analogues and other compounds. The true share with any hit is near 17%. Calls come from the whole dose curve; as a rule, active = well fitted curve in the direction sought with a large enough effect; inconclusive = small, poorly fitted or top-dose-only effect, or another doubt; inactive = no such curve, though single readings can be large; an effect the other way counts as inactive or inconclusive. Potency is the fitted concentration of half-maximal effect.

SMILES | DT40 TDP1 no CPT | DT40 TDP1 CPT | S2 tox | TGFb inhibitor | HepG2 tox | ATXN2 expr inh
Cc1ccc(Cl)cc1N1CCN(C(=O)CSc2cc(=O)n(C)c3ccccc23)CC1 | 7.31µM* | 14.6µM* | i | -29.0% | -32.4% | ?
CCOC(=O)c1ccc(NC(=O)c2cc(C)nc3ccccc23)cc1 | 4.3% | 17.7% | i | 9.3% | 6.6% | -12.5%
COc1ccccc1-c1cc(C(F)(F)F)nc(S(=O)(=O)CCCC(=O)Nc2ccccc2F)n1 | 2.59µM* | 2.59µM* | / | 3.55µM* | 11.2µM* | /
CC(C)N1C/C(=C/c2ccsc2)C(=O)/C(=C/c2ccsc2)C1 | 5.8µM* | 2.91µM* | / | 7.94µM* | -32.7% | ?
COc1cccc(CNC(=O)c2cc3ccc4cccnc4c3[nH]2)c1 | -24.1% | -21.0% | / | -2.4% | -13.7% | /
COc1c(C)cc(S(=O)(=O)NCc2ccco2)c(C)c1C | -6.5% | -3.1% | / | -7.8% | -28.8% | 15.8%
COCCCNC(=O)c1cc(C(=O)c2c(-c3c(Cl)cccc3Cl)noc2C)c[nH]1 | 23.1µM* | 23.1µM* | i | 3.7% | 1.2% | 2.4%
CC1=C(C(=O)N(C)C)CC(CC(=O)NCCCCc2ccccc2)C(=O)N1Cc1ccc(F)cc1 (configuration not stated) | ? | -33.5% | i | -23.8% | -17.5% | -13.5%
COc1ccc(S(=O)(=O)NCc2ccccn2)cc1NC(=O)c1ccc(C)cc1 | 5.17µM* | 7.31µM* | i | -19.1% | 0.5% | -12.4%
COc1ccccc1-n1c(CNc2c(C)cccc2C)nnc1SCC(=O)N1CCOCC1 | ? | -16.5% | i | 0.0% | 7.6% | 4.4%
CCOC(=O)c1sc(NC(=O)CCN2C(=O)c3cccc([N+](=O)[O-])c3C2=O)c(C(=O)OCC)c1C | -5.1% | -0.7% | i | 11.4% | -9.9% | -8.8%
CCn1c(SCC(=O)N2CCCc3ccccc32)nnc1-c1ccoc1C | -8.1% | -11.0% | i | 3.5% | -2.8% | -3.4%
O=c1cnnc(SCc2ccc([N+](=O)[O-])cc2)[nH]1 | -12.6% | -1.1% | i | 6.4% | -1.4% | -5.9%
O=C(Nc1cccc2c1CCCC2)C1CCN(c2nnnn2-c2ccccc2)CC1 | 16.4µM* | ? | i | -9.4% | -2.4% | -5.9%
Cc1ccc(C)c(N2CCN(CCCNC(=O)Cn3cccc3C(=O)c3ccccc3)CC2)c1 | 5.17µM* | 5.17µM* | 16.8µM* | -14.0% | -35.3% | ?
CCc1ccc(/C=C2\SC(=S)N(CCCC(=O)NC3=NCCS3)C2=O)cc1 | -1.8% | 9.5% | i | 1.8% | 0.5% | /
CSc1cccc(NC(=O)C2(S(=O)(=O)c3ccc(C)cc3)CC2)c1 | -21.2% | -0.1% | i | -15.8% | -14.5% | -4.8%
CCC(C)NC(=O)Cn1c(=O)sc2ccccc21 (configuration not stated) | -14.3% | 28.3% | i | 7.8% | -12.2% | 8.4%
CCOC(=O)c1c(C)[nH]c(C)c1C(=O)COC(=O)c1cc2ccccc2cc1OC | 23.1µM* | ? | i | 2.2% | -2.2% | -18.2%
CCO[C@H]1OC(C(=O)N2CCN(Cc3ccccc3)CC2)=C[C@@H](c2coc3ccccc3c2=O)[C@@H]1CCCO | 23.1µM* | 25.9µM* | i | -3.4% | -22.8% | -25.4%
CCOC(=O)C1C(=O)C=C(Nc2ccccc2F)CC1c1ccccc1 (configuration not stated) | ? | -10.7% | i | -0.3% | -30.8% | 19.3%
COC(=O)c1ccccc1NC(=O)CSc1c2c(nc3ccc(Cl)cc13)CCCC2 | 11.6µM* | ? | / | -27.4% | -14.1% | /
CCCCn1nnnc1C1(C)CCC(=O)N1CCc1c[nH]c2ccccc12 (configuration not stated) | -18.4% | -24.0% | i | / | / | 11.8%
COc1ccc(S(=O)(=O)NCc2ccccn2)cc1NC(=O)c1ccccc1 | 4.11µM* | 4.61µM* | ? | -3.7% | -2.7% | -13.7%
COc1cccc(C(C)(O)c2nc(-c3csc4ccccc34)cs2)c1 (configuration not stated) | -91.9% | ? | i | 17.8µM* | -48.6% | 6.4%
SMILES | DT40 TDP1 no CPT | DT40 TDP1 CPT | S2 tox | TGFb inhibitor | HepG2 tox | ATXN2 expr inh
CS(=O)(=O)N1N=C(c2ccco2)CC1c1ccc(Cl)cc1Cl (configuration not stated) | ? | ? | i | -2.5% | 4.7% | -1.9%
COc1ccc(CCNC(=O)/C=C/c2ccco2)cc1 | ? | 16.4µM* | i | 5.6% | -40.5% | 16.3%
CCOC(=O)c1c(S(=O)(=O)N2CCC(C(=O)Nc3ncccc3C)CC2)c(C)n(C)c1C | 1.2% | -12.5% | i | -7.2% | -5.2% | 0.2%
CCc1nc2ccccc2n2c(-c3ccccc3)c3c(=O)n(C)c(=O)n(C)c3c12 | 20.6µM* | 14.6µM* | i | -9.1% | -5.4% | -0.7%
O=C(NNC(=O)c1cc(OCC(F)(F)F)ccc1OCC(F)(F)F)c1ccc(Cl)c(Cl)c1 | ? | 23.1µM* | i | ? | -42.5% | ?
O=C(O)c1cc(S(=O)(=O)N2CCN(c3ccccn3)CC2)ccc1Cl | 13.1% | 18.3% | i | ? | 10.1% | -3.2%
O=C(c1ccco1)N(CCC(c1ccccc1)c1ccco1)Cc1ccccc1 (configuration not stated) | ? | ? | i | -23.2% | -5.1% | -16.0%
C/C(N)=C(/C#N)C(=O)CSc1nc2ccccc2c(=O)n1-c1ccccc1C | ? | ? | ? | -13.8% | 2.2% | /
O=C(Nc1cccc(F)c1)N1CCc2nc(NCc3cccc(Oc4ccccc4)c3)ncc2C1 | 14.6µM* | ? | ? | ? | -15.5% | 0.0%
O=C(NCc1ccco1)C1CC(c2c(Cl)cccc2Cl)=NO1 (configuration not stated) | 16.4µM* | ? | i | ? | 1.0% | -6.0%
Cc1nc2c(O)c3c(c(O)c2nc1C)C1C=CC3CC1 | 0.517µM* | 0.461µM* | 5.62µM* | ? | -106.4% | 28.2µM*
CCOc1ccc(C(=O)CC(C(=O)O)N2CCCCC2)cc1 (configuration not stated) | ? | 13µM* | i | ? | -23.7% | -1.1%
Cc1cc(=O)[nH]c(SCC(=O)C23CC4CC(CC(C4)C2)C3)c1C#N | 18.4µM* | 8.2µM* | i | ? | -33.9% | 19.8%
Cc1ccc(/C=N/NC(=O)NC2CCCCC2)o1 | ? | -6.5% | i | -5.1% | -4.3% | 18.7%
Cc1ccc2[nH]c(-c3ccccc3)cc(=O)c2c1 | 0.651µM* | 0.82µM* | i | ? | -18.9% | -17.2%
